From PubChem BioAssay (Tox21)
Results filed as inconclusive are left out. Activity calls are given as the source filed them. Unless noted, calls follow the shape of the dose curve; as a rule, active = well fitted curve in the direction sought with a large enough effect in the repeat runs; inconclusive = weak or mixed curves; inactive = no such curve, though single readings can be large; an effect the other way counts as inactive or inconclusive.

Tests used:
[1] = qHTS assay to identify small molecule agonists of the peroxisome proliferator-activated receptor delta (PPARd) signaling pathway - cell viability counter screen (AID 743211); also: nearly all actives have a fitted effect of over 55% in size; also: potency is read from the fitted curve at half-maximal effect
Method in brief: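 PPARd-bla HEK293H cells (UAS-beta-lactamase reporter) were treated with compounds for 17 h at 37 C. Viability was then read in the same wells by CellTiter-Glo luminescence after 30 min at room temperature.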

[2] = target: Peroxisome proliferator-activated receptor delta (Homo sapiens) (UniProt Q03181); experiment: qHTS assay to identify small molecule agonists of the peroxisome proliferator-activated receptor delta (PPARd) signaling pathway (AID 743212; calls by dose curve)
Method in brief: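 Beta-lactamase reporter readout: a ratiometric FRET signal from the LiveBLAzer substrate after 2 h at room temperature. Compound exposure at 37 °C in PPARδ-bla HEK293H cells driven by an upstream activator sequence.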

[3] = qHTS assay to identify small molecule antagonists of the peroxisome proliferator-activated receptor delta (PPARd) signaling pathway - cell viability counter screen (AID 743213); also: nearly all actives have a fitted effect of over 50% in size
Method in brief: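 CellTiter-Glo was added to PPARd-bla HEK293H wells following 17 h compound treatment in the presence of 300 nM L165041. Luminescence was recorded after 30 min at room temperature.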

[4] = target: Peroxisome proliferator-activated receptor delta (Homo sapiens) (UniProt Q03181); experiment: qHTS assay to identify small molecule antagonists of the peroxisome proliferator-activated receptor delta (PPARd) signaling pathway (AID 743215; active = well fitted inhibition curve with a large enough effect in the signal ratio in the repeat runs, not every such curve was filed as active; the % refers to the signal ratio;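 also: cells stimulated with agonist L165041 at 300 nM final during compound exposure; series mostly up to about 62 µM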)
Method in brief: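 Plated HEK293H PPARd-bla cells rested 5 h at 37 C and 5% CO2. Compound, then agonist L165041 at 300 nM final, was added; 17 h at 37 C followed. Substrate loading, 2 h room temperature, fluorescence measured.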

[5] = target: Bile acid receptor (Homo sapiens) (UniProt Q96RI1); experiment: qHTS assay to identify small molecule antagonists of the farnesoid-X-receptor (FXR) signaling pathway (AID 743217; active = well fitted inhibition curve with a large enough effect in the signal ratio in the repeat runs, not every such curve was filed as active; the % refers to the signal ratio)
Method in brief: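 Screen of the Tox21 10K library in quantitative HTS format using FXR-UAS-bla HEK 293T reporter cells. Agonist chenodeoxycholic acid, 50 uM final, added with compounds; 16 h incubation at 37 °C; beta-lactamase FRET fluorescence measured.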

[6] = qHTS assay to identify small molecule agonists of the farnesoid-X-receptor (FXR) signaling pathway - cell viability counter screen (AID 743218); also: nearly all actives have a fitted effect of over 45% in size
Method in brief: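 Viability of FXR-bla HEK 293T cells is measured by ATP-based CellTiter-Glo luminescence following 16 h compound treatment at 37 C and a prior 2 h room-temperature beta-lactamase substrate step.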

[7] = target: Bile acid receptor (Homo sapiens) (UniProt Q96RI1); experiment: qHTS assay to identify small molecule agonists of the farnesoid-X-receptor (FXR) signaling pathway (AID 743220; active = well fitted activation curve with a large enough effect in the signal ratio in the repeat runs, not every such curve was filed as active; the % refers to the signal ratio)
Method in brief: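 FXR-UAS-bla HEK 293T cells carrying a UAS-driven beta-lactamase reporter were plated for 5 h at 37C/5% CO2, then exposed to DMSO-dissolved Tox21 10K compounds for 16 h at 37C. A LiveBLAzer B/G FRET substrate was loaded for 2 h at room temperature before fluorescence reading.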

[8] = qHTS assay to identify small molecule antagonists of the farnesoid-X-receptor (FXR) signaling pathway - cell viability counter screen (AID 743221; active = well fitted cell-killing curve with a large enough effect in the repeat runs, not every such curve was filed as active; also: nearly all actives have a fitted effect of over 50% in size)
Method in brief: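 FXR-UAS-bla HEK 293T cells were treated with test compounds plus chenodeoxycholic acid (50 uM final) for 16 h at 37 C. Cell viability in the same wells was then read as CellTiter-Glo luminescence after 30 min at room temperature.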

[9] = qHTS assay to identify small molecule agonists of the vitamin D receptor (VDR) signaling pathway - cell viability counter screen (AID 743224); also: nearly all actives have a fitted effect of over 50% in size; also: potency is read from the fitted curve at half-maximal effect
Method in brief: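 Compounds were pin-transferred onto VDR-bla cells plated 4 h earlier; following 16 h incubation at 37C, cell viability was quantified by CellTiter-Glo luminescence after 30 min at room temperature.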

[10] = qHTS assay to identify small molecule antagonists of the vitamin D receptor (VDR) signaling pathway - cell viability counter screen (AID 743225); also: nearly all actives have a fitted effect of over 50% in size
Method in brief: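 VDR-bla HEK 293T cells, 4 h pre-incubation at 37C, then compound plus 1-alpha,25-dihydroxyvitamin D3 (3 nM final) for 16 h. After the beta-lactamase FRET read, CellTiter-Glo was added to the same wells; luminescence after 30 min at room temperature.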

[11] = qHTS assay to identify small molecule agonists of the NFkB signaling pathway (AID 1159509; active = well fitted curve in the direction sought with a large enough effect in the signal ratio in the repeat runs, not every such curve was filed as active; the % refers to the signal ratio; also: series mostly up to about 61 µM)
Method in brief: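 Agonist activity was read as beta-lactamase-driven FRET change (460 and 530 nm emission, 405 nm excitation) following 1.5 hr substrate loading at room temperature. Beforehand, ME-180 NFkB-bla reporter cells were treated with compounds for 5 hr at 37 C.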

[12] = qHTS assay to identify small molecule agonists of the NFkB signaling pathway - cell viability counter screen (AID 1159515; calls by dose curve; also: series mostly up to about 61 µM; nearly all actives have a fitted effect of over 55% in size)
Method in brief: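 Parallel cytotoxicity counter screen in ME-180 cells carrying an NFkB-response-element beta-lactamase reporter, 2,000 cells/well. Compound exposure lasted 5 hr at 37 C, 5% CO2. Cell viability was quantified by CellTiter-Glo luminescence.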

[13] = qHTS assay to identify small molecule agonists of the endoplasmic reticulum stress response signaling pathway (AID 1159516; active = well fitted activation curve with a large enough effect in the signal ratio in the repeat runs, not every such curve was filed as active; the % refers to the signal ratio)
Method in brief: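 Using a HeLa line with an ESRE-driven beta-lactamase gene, agonist activity was measured by FRET substrate fluorescence (460 and 530 nm emission) after cells were treated with compounds for 5 hr at 37 C and 5% CO2.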

[14] = qHTS assay to identify small molecule agonists of the endoplasmic reticulum stress response signaling pathway - cell viability counter screen (AID 1159517; calls by dose curve)
Method in brief: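 ESRE-bla HeLa cells (1,500/well) were plated overnight at 37 C and exposed to compounds for 5 hr. After the 2 hr beta-lactamase substrate read, CellTiter-Glo went into the same wells, and luminescence was read after 30 min at room temperature.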

[15] = qHTS assay to identify small molecule antagonists of the retinoid-related orphan receptor gamma (ROR-gamma) signaling pathway - cell viability counter screen (AID 1159520); also: nearly all actives have a fitted effect of over 50% in size
Method in brief: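 Cytotoxicity was read from cellular ATP (CellTiter-Glo luminescence) after 16 hr at 37 C with 1 uM doxycycline induction. The inducer was added 2 hr after compound transfer to Tet-on ROR gamma CHO cells.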

[16] = qHTS assay to identify small molecule agonists of the AP-1 signaling pathway - cell viability counter screen (AID 1159525; calls by dose curve; also: nearly all actives have a fitted effect of over 55% in size)
Method in brief: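 Intracellular ATP by Cell Titer Glo luminescence (30 min, RT) in the same ME-180 AP-1-bla wells after the 5 h compound exposure at 37 °C. Normalised to tetra n-octyl ammonium bromide and DMSO controls.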

[17] = qHTS assay to identify small molecule agonists of the AP-1 signaling pathway (AID 1159526; calls by dose curve)
[18] = target: Vitamin D3 receptor (Homo sapiens) (UniProt P11473); experiment: qHTS assay to identify small molecule agonists of the vitamin D receptor (VDR) signaling pathway (AID 743222; calls by dose curve)
Method in brief: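 Fluorescence from cleaved LiveBLAzer B/G FRET substrate served as readout. VDR-bla cells had been treated 16 h at 37C with test compounds in DMSO, following a 4 h settling period, and substrate was loaded for 2 h at RT.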

[19] = target: Vitamin D3 receptor (Homo sapiens) (UniProt P11473); experiment: qHTS assay to identify small molecule antagonists of the vitamin D receptor (VDR) signaling pathway (AID 743223; active = well fitted inhibition curve with a large enough effect in the signal ratio in the repeat runs, not every such curve was filed as active; the % refers to the signal ratio)
Method in brief: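 VDR-bla cells were plated, incubated 4 h at 37C, then given compound and 1alpha,25-dihydroxyvitamin D3 (3 nM final). After 16 h at 37C, LiveBLAzer B/G FRET substrate was added for 2 h at room temperature and fluorescence read.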

[20] = target: Nuclear receptor ROR-gamma (Homo sapiens) (UniProt P51449); experiment: qHTS assay to identify small molecule antagonists of the retinoid-related orphan receptor gamma (ROR-gamma) signaling pathway (AID 1159521; also: nearly all actives have a fitted effect of over 50% in size; also: potency is read from the fitted curve at half-maximal effect)
Method in brief: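 Tet-on RORγ CHO cells carrying a ROR response element–luciferase reporter were pretreated with compounds for 2 h, then induced with 1 uM (final) doxycycline hyclate for 16 h at 37 C. Antagonism was read as decreased ONE-Glo luminescence.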

Measured: Potency

Chain of Peroxisome proliferator-activated receptor delta (Homo sapiens) (Q03181 whole entry, looked up): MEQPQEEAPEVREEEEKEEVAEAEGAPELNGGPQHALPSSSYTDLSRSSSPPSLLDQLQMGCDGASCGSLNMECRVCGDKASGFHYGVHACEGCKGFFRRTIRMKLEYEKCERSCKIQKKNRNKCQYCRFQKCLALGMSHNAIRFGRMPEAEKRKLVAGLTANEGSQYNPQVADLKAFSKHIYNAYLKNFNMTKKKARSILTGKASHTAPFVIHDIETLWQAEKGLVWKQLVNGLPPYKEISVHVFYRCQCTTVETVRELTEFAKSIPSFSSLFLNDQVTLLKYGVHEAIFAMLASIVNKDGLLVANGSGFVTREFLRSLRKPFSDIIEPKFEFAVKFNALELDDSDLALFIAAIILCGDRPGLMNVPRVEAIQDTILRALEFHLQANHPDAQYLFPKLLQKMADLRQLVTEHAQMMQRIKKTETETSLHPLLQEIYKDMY
Chain of Bile acid receptor (Homo sapiens) (Q96RI1 whole entry, looked up): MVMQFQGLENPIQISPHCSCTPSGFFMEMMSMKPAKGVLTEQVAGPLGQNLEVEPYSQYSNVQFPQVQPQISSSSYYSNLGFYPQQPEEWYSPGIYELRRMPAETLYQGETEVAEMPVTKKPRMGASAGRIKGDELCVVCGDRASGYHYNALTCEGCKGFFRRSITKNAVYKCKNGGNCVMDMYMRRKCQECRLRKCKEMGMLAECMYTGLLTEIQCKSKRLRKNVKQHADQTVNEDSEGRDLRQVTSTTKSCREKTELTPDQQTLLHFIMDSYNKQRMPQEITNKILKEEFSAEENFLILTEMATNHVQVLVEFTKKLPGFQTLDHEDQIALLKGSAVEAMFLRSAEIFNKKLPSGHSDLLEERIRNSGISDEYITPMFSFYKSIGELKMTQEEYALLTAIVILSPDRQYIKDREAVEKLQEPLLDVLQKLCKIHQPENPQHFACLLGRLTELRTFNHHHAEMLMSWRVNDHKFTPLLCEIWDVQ
Chain of Vitamin D3 receptor (Homo sapiens) (P11473 whole entry, looked up): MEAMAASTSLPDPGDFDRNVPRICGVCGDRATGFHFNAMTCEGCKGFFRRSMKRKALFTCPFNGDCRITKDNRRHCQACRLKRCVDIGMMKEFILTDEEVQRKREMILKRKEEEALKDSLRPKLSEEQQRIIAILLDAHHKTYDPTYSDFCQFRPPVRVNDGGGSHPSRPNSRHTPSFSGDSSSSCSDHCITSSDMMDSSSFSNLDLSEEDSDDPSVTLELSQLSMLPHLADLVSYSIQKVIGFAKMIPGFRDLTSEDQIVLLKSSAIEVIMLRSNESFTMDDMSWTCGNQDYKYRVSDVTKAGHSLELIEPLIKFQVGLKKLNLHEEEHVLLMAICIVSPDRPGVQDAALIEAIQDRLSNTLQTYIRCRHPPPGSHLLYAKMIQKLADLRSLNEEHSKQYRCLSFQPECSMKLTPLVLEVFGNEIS

CC(C)(C)C(=O)C(Oc1ccc(Cl)cc1)n1ccnc1 (stereo not drawn)
not listed: [18] | [19] | [20]
inactive: all other assays above

Nc1c(I)cc(I)c(C(=O)N(CCC(=O)O)c2ccccc2)c1I
not listed: [10] | [20]
inactive: all other assays above

CC(=O)OCC(=O)[C@@]12OC(C)(C)O[C@@H]1C[C@H]1[C@@H]3C[C@H](F)C4=CC(=O)C=C[C@]4(C)[C@@]3(F)[C@@H](O)C[C@@]12C
not listed: [5] | [7] | [19] | [20]
inactive: all other assays above

CN1CCCN=C1/C=C/c1cccs1
not listed: [4] | [5] | [7] | [20]
inactive: all other assays above

Nc1ccc(Cl)cc1[N+](=O)[O-]
not listed: [3] | [5] | [7] | [20]
inactive: all other assays above

C[C@@H]1C[C@H]2[C@@H]3CCC4=CC(=O)C=C[C@]4(C)[C@@]3(F)[C@@H](O)C[C@]2(C)[C@H]1C(=O)CO
not listed: [5] | [7] | [10] | [20]
inactive: all other assays above

CCC1(C)CC(=O)NC1=O (stereo not drawn)
not listed: [5] | [7] | [18] | [19] | [20]
inactive: all other assays above

CCCCCCCCCCCC[N+](C)(C)CC(=O)[O-]
active: [1] 15.5 µM
not listed: [3] | [6] | [8] | [9] | [10] | [15]
inactive: all other assays above

CCCCOC(=O)CCS
not listed: [5] | [16] | [19] | [20]
inactive: all other assays above

CC1(C)O[C@@H]2C[C@H]3[C@@H]4CCC5=CC(=O)C=C[C@]5(C)[C@H]4[C@@H](O)C[C@]3(C)[C@]2(C(=O)CO)O1
not listed: [2] | [4] | [5] | [7] | [10] | [17] | [20]
inactive: all other assays above

CC(C)C(=O)O
not listed: [3] | [5] | [7] | [16] | [20]
inactive: all other assays above

O=C(c1ccc(O)cc1)c1ccc(Cl)cc1
not listed: [2] | [4] | [15] | [19]
inactive: all other assays above

CC(COc1ccc(C(C)(C)C)cc1)OS(=O)OCCCl (stereo not drawn)
active: [20] 24.5 µM
not listed: [5] | [15] | [18]
inactive: all other assays above

CC(C)CCCCCOC(=O)CCCCC(=O)OCCCCCC(C)C
not listed: [1] | [5] | [7] | [16] | [20]
inactive: all other assays above

CCCCCCOC(=O)C(C)C
not listed: [15]
inactive: all other assays above

Oc1ccc(Nc2ccccc2)cc1
active: [9] 54.9 µM
not listed: [3] | [4] | [6] | [7] | [10] | [16] | [19] | [20]
inactive: all other assays above

CCOCCn1c(C2CCN(CCc3ccc(C(C)(C)C(=O)O)cc3)CC2)nc2ccccc21
not listed: [3] | [4] | [10] | [16] | [20]
inactive: all other assays above

O=C(Nc1ccccc1)Nc1ccccc1
not listed: [5] | [6] | [7] | [8] | [15] | [18] | [19]
inactive: all other assays above

C=C(C)C(=O)OCCOC(=O)CC(C)=O
not listed: [3] | [4] | [10] | [16] | [19] | [20]
inactive: all other assays above

Nc1ccc(C(=O)OCCCOC(=O)c2ccc(N)cc2)cc1
not listed: [1] | [2] | [3] | [4] | [16] | [18] | [20]
inactive: all other assays above

C[Si](NC1CCCCC1)(NC1CCCCC1)NC1CCCCC1
not listed: [8] | [10] | [16] | [20]
inactive: all other assays above

CC#N
not listed: [16] | [18] | [19] | [20]
inactive: all other assays above

CCc1cccc(N(C)C(N)=Nc2cccc3ccccc23)c1
not listed: [2] | [4] | [5] | [7] | [9] | [17] | [20]
inactive: all other assays above

CC(C)CCCC(=O)O
not listed: [2] | [15] | [19]
inactive: all other assays above

CCC(=O)Oc1ccc(/C(CC)=C(\CC)c2ccc(OC(=O)CC)cc2)cc1
inactive: [2] | [8] | [19] | [10] | [11] | [12] | [13] | [14] | [15] | [17]
active: [1] 54.9 µM | [9] 54.9 µM

COc1ccc([C@@H]2Sc3ccccc3NC(=O)[C@@H]2O)cc1
not listed: [3] | [5] | [16] | [19] | [20]
inactive: all other assays above

O=C(CCC1CCN(Cc2ccccc2)CC1)c1ccc2c(c1)NCCCC2
inactive: [6] | [8] | [11] | [12] | [13] | [14] | [15] | [16]

Cc1occc1C(=O)Nc1ccc(C(=O)N2CCC(F)(F)/C(=C\C(=O)N3CCC(N4CCCCC4)CC3)c3ccccc32)cc1
not listed: [2] | [3] | [4] | [6] | [17] | [20]
inactive: all other assays above

CC(C)(CCl)c1ccccc1
not listed: [2] | [9] | [15]
inactive: all other assays above

CC(N)CN (stereo not drawn)
not listed: [2] | [4] | [10] | [16] | [18] | [20]
inactive: all other assays above

CCOC(=O)C(C)Oc1ccc(Oc2nc3ccc(Cl)cc3o2)cc1 (stereo not drawn)
not listed: [16] | [19] | [20]
inactive: all other assays above

Cc1ccc(Nc2nccc(N(C)c3ccc4c(C)n(C)nc4c3)n2)cc1S(N)(=O)=O
not listed: [2] | [3] | [4] | [5] | [7] | [16] | [20]
inactive: all other assays above
